The full data set covers some 7,900 targets. This sample favours those with a hit. About 0.6% of all pairs of compound and target were hits. Unmarked numbers belong to inactive results.
How the values were obtained:
Assay in all cases: log2 fold change, soluble protein after heating vs DMSO (PISA); higher = thermal stabilisation; K562 cells, 10 uM, 30 min; active = over 0.2 and 3.5 SD of the protein, either way, in both replicates (recomputed)
[1] = compound: CC[C@@H]1C(=O)N(C)c2cnc(Nc3ccc(C(=O)NC4CCN(C)CC4)cc3OC)nc2N1C1CCCC1
Method in brief: (§1)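 K562 cells at 2×10^6 cells/mL were treated for 30 min with 10 μM compound, and aliquots were heated for 3 min over 48°C-58°C before pooling. Extraction used PBS with 0.5% NP-40 at 4°C, and soluble protein was the supernatant after 21,000xg for 90 min, measured by TMTpro 16plex LC-MS/MS with channel sums equalised. Thermal stability values, relative to control samples and from duplicates, are log2 fold changes.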

[2] = compound: CC[C@@H]1C(=O)N(C)c2cnc(Nc3ccc(C(=O)N[C@H]4CC[C@H](N5CCN(CC6CC6)CC5)CC4)cc3OC)nc2N1C(C)C [volasertib]
Method in brief: as §1

[3] = compound: CC[C@H](C)N1C=C(C2=C(C=C(C=C21)C3=CN=C(C=C3)N4CCNCC4)C(=O)NCC5=C(C=C(NC5=O)C)C)C
Method in brief: as §1

[4] = compound: CC[C@H](C)[C@@H](C(=O)N[C@@H]([C@@H](C)O)C(=O)N[C@@H](CC(C)C)C(=O)[C@]1(CO1)C)NC(=O)[C@H]([C@@H](C)CC)N(C)C(=O)C [epoxomicin]
Method in brief: as §1

[5] = compound: CCn1c(C(=O)N(C2CC2)C2CC2)cc2c3c(ncn3C)c(Nc3cc(C)n(C)n3)nc21
Method in brief: as §1

[6] = compound: CCn1cc(-c2ccnc3[nH]c(-c4cccc(CN(C)C)c4)cc23)c(-c2ccc(NC(=O)N(C)C)cc2)n1
Method in brief: as §1

[7] = compound: CN(C)CC(=O)Nc1ccc2[nH]c(=O)c3ccccc3c2c1
Method in brief: as §1

[8] = compound: CN(CCOC1=CC=C(C=C1)C[C@H]2C(=O)NC(=O)S2)C3=CC=CC=N3 (racemic) [rosiglitazone]
Method in brief: as §1

[9] = compound: CN1C2=C(C3=C1C(=O)N(N=C3)CC4=CC(=CC=C4)N)SC(=C2)S(=O)C
Method in brief: as §1

[10] = compound: CN1CCC(CNc2ccc3ncc(-c4cccc(OC(F)(F)F)c4)n3n2)CC1
Method in brief: as §1

[11] = compound: CN1CCN(CCOc2cc(OC3CCOCC3)c3c(Nc4c(Cl)ccc5c4OCO5)ncnc3c2)CC1 [saracatinib]
Method in brief: as §1

[12] = compound: CN1CCN(c2nc(C3=C(c4c[nH]c5ccccc45)C(=O)NC3=O)c3ccccc3n2)CC1 [sotrastaurin]
Method in brief: as §1

[13] = compound: CN1CC[C@H](c2c(O)cc(O)c3c(=O)cc(-c4ccccc4Cl)oc23)[C@H](O)C1 [alvocidib]
Method in brief: as §1

[14] = compound: CN1CCc2c(c3ccccc3n2Cc2ccc(C(=O)NO)cc2)C1 [Tubastatin A]
Method in brief: as §1

[15] = compound: CNC(=O)C1=CC=CC=C1NC2=NC(=NC=C2Cl)NC3=C(C=C(C=C3)N4CCOCC4)OC
Method in brief: as §1

[16] = compound: CNC(=O)c1ccc(Nc2ncc(C(F)(F)F)c(NCc3nccnc3N(C)S(C)(=O)=O)n2)cc1 [defactinib]
Method in brief: as §1

[17] = compound: CNCc1ccc(-c2[nH]c3cc(F)cc4c3c2CCNC4=O)cc1 [rucaparib]
Method in brief: as §1

[18] = compound: CNc1nc(-c2ccc3c(N)n[nH]c3c2)cc(N2C[C@@H](C(=O)NC3CCCCC3)CC[C@H]2C)n1
Method in brief: as §1

[19] = compound: COC(=O)N[C@@H](C)CNc1nccc(-c2cn(C(C)C)nc2-c2cc(Cl)cc(NS(C)(=O)=O)c2F)n1 [encorafenib]
Method in brief: as §1

[20] = compound: COC(=O)[C@H](CCSC)NC(=O)C1=C(C=C(C=C1)NC[C@H](CS)N)C2=CC=CC=C2
Method in brief: as §1

Chain of UniProt O43809 (O43809 whole entry, looked up): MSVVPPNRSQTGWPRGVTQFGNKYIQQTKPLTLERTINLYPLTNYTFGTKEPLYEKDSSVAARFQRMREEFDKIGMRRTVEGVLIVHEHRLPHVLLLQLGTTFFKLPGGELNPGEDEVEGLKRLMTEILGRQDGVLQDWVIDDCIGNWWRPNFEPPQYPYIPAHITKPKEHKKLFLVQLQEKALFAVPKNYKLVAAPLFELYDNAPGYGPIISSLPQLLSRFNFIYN
Chain of UniProt Q8N4C8 (Q8N4C8 whole entry, looked up): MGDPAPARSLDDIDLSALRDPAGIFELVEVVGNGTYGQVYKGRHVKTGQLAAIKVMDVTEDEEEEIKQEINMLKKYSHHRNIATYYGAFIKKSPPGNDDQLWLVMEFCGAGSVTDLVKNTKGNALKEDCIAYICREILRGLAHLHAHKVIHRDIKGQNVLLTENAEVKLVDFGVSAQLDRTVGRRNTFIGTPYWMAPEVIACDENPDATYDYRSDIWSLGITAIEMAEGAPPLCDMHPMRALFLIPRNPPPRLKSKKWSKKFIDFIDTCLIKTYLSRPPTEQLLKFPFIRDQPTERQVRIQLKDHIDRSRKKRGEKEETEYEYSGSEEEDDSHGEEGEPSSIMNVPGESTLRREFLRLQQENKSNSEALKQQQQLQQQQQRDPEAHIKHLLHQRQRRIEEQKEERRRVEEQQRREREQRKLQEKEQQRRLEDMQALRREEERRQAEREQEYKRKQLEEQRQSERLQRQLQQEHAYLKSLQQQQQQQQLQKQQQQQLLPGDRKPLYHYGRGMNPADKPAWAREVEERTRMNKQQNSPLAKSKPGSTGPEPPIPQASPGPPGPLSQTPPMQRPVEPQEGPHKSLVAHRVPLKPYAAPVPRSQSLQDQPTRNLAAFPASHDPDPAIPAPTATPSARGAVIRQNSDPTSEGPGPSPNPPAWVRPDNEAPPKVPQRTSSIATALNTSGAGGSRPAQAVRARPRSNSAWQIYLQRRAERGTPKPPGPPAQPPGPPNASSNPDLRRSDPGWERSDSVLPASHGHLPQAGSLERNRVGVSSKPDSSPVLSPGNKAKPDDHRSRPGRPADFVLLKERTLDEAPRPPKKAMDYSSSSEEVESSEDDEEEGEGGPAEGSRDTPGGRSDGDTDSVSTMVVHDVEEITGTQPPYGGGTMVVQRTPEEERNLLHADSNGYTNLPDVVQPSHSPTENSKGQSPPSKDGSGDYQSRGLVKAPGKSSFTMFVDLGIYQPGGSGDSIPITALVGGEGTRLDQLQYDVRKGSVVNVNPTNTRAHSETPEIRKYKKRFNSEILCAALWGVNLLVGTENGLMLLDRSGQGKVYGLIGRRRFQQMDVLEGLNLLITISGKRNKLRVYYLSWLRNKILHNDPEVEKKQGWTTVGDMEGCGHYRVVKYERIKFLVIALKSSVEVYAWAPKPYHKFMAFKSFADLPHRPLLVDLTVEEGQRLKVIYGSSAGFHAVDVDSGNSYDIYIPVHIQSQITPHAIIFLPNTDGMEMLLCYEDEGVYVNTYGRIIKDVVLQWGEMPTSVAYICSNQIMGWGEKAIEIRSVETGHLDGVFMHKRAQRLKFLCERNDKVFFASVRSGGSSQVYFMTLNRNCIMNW
Chain of UniProt Q12769 (Q12769 whole entry, looked up): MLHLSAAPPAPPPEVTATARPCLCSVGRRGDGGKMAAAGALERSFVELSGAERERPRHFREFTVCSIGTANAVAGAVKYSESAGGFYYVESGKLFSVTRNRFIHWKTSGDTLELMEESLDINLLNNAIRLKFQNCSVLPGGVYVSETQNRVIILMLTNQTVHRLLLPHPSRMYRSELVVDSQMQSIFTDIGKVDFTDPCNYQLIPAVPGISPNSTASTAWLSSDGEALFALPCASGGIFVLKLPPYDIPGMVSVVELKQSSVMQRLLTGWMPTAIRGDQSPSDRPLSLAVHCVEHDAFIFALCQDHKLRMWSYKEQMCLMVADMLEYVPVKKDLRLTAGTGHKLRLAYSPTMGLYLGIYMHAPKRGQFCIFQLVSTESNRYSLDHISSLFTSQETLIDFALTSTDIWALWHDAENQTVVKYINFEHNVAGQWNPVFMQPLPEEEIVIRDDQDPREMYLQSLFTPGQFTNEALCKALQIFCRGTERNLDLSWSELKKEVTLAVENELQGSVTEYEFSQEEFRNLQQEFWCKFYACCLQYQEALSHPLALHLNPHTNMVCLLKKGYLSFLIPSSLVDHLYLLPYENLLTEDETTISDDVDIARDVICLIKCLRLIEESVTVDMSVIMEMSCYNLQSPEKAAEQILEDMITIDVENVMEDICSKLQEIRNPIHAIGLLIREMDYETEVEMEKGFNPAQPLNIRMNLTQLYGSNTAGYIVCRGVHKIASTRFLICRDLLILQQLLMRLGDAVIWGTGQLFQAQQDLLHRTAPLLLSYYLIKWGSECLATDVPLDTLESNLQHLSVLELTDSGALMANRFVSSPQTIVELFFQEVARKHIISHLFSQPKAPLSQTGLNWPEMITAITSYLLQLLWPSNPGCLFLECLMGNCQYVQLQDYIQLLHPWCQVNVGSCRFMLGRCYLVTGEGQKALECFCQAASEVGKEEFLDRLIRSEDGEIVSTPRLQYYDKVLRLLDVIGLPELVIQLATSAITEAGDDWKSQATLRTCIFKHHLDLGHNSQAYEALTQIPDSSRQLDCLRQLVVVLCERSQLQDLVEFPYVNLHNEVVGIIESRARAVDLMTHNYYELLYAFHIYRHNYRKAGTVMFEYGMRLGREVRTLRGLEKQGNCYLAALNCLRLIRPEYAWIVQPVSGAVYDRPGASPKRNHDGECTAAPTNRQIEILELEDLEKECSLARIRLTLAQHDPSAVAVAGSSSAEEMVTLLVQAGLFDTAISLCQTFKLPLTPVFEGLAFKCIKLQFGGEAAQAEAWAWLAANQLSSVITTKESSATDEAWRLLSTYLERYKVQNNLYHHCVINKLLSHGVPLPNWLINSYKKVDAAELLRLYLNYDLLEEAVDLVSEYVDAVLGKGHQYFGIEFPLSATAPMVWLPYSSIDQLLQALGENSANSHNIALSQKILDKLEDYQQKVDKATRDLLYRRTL
Chain of UniProt Q330K2 (Q330K2 whole entry, looked up): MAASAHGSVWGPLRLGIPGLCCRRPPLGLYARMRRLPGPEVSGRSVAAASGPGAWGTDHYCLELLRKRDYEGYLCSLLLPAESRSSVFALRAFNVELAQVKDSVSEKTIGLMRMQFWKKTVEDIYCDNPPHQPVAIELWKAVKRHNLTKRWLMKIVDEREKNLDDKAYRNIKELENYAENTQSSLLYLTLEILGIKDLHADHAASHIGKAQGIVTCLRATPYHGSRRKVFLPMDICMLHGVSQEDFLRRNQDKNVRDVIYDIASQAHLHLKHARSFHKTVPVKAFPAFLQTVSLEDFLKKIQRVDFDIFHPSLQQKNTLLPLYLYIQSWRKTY
Chain of UniProt Q969V5 (Q969V5 whole entry, looked up): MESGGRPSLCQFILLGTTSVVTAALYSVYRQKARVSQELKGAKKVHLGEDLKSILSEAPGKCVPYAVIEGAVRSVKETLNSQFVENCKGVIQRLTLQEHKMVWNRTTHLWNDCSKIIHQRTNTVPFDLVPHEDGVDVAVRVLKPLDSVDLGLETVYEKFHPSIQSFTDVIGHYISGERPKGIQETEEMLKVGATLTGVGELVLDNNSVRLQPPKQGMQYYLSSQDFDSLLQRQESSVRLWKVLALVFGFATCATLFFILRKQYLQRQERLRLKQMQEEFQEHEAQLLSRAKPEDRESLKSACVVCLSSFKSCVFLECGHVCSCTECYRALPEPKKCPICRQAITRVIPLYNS
Chain of UniProt Q96D46 (Q96D46 whole entry, looked up): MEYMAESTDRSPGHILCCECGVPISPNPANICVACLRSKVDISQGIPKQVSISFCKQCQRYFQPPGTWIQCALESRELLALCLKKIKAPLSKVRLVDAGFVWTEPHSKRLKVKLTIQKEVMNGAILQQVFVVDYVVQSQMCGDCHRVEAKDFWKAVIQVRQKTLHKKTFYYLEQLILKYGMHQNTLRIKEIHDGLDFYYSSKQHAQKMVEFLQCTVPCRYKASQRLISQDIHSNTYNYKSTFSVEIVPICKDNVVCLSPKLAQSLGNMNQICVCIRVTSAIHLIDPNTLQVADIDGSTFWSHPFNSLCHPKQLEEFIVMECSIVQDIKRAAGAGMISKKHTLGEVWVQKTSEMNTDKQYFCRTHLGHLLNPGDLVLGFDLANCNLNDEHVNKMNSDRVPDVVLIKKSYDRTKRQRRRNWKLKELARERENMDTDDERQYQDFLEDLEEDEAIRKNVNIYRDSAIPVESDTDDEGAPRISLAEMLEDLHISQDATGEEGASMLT
Chain of UniProt Q13153 (Q13153 whole entry, looked up): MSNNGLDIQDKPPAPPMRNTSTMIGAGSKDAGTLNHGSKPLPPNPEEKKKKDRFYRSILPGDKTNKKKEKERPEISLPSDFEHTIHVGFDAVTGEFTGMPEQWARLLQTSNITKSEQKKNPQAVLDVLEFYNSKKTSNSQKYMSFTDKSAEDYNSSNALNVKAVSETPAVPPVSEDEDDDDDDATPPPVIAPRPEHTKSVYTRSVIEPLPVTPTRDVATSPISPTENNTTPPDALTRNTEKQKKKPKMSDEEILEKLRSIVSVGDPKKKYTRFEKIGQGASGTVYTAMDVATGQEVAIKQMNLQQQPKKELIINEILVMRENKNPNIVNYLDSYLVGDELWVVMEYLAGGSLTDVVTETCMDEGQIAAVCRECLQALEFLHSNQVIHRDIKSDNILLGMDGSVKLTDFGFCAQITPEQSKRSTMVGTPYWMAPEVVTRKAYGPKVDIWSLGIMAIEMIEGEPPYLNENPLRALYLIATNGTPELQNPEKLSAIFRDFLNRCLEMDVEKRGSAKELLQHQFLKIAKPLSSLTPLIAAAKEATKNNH

Target | log2 fold change [1] | log2 fold change [2] | log2 fold change [3] | log2 fold change [4] | log2 fold change [5] | log2 fold change [6] | log2 fold change [7] | log2 fold change [8] | log2 fold change [9] | log2 fold change [10] | log2 fold change [11] | log2 fold change [12] | log2 fold change [13] | log2 fold change [14] | log2 fold change [15] | log2 fold change [16] | log2 fold change [17] | log2 fold change [18] | log2 fold change [19] | log2 fold change [20]
MUL1 (UniProt Q969V5) | 0.061 | 0 | 0.045 | 0.04 | -0.004 | 0.014 | -0.028 | 0.052 | -0.004 | -0.115 | 0.054 | 0.079 | -0.013 | 0.047 | 0.056 | 0.059 | 0.072 | -0.018 | -0.074 | 0.079
NMD3 (UniProt Q96D46) | 0.103 | 0.151 | -0.009 | 0.042 | -0.029 | -0.163 | 0.04 | 0.064 | -0.138 | 0.114 | 0.043 | 0.02 | -0.012 | 0.07 | 0.088 | 0.06 | -0.181 | 0.003 | 0.028 | -0.052
MYH11 isoform 2 (UniProt P35749) | -0.021 | -0.045 | 0.042 | 0.061 | -0.005 | 0.046 | 0.019 | 0.015 | -0.077 | -0.018 | 0.069 | -0.024 | -0.024 | -0.025 | 0.03 | -0.039 | -0.034 | 0.009 | 0.001 | -0.022
NEU1 (UniProt Q99519) | -0.184 | -0.501 (active) | 0.059 | 0.113 | -0.04 | 0.052 | 0.012 | 0.032 | 0.015 | -0.079 | -0.044 | 0 | -0.033 | 0.028 | -0.113 | -0.011 | -0.012 | -0.011 | -0.012 | -0.019
MINK1 (UniProt Q8N4C8) | -0.01 | -0.149 | 0.056 | -0.009 | -0.011 | -0.069 | -0.035 | 0.011 | -0.004 | -0.137 | -0.052 | -0.009 | -0.027 | -0.015 | -0.007 | -0.069 | -0.033 | -0.029 | 0.044 | 0.012
NOLC1 isoform 2 (UniProt Q14978) | -0.155 | -0.024 | -0.051 | -0.06 | -0.015 | 0.047 | -0.048 | -0.018 | 0.026 | -0.112 | -0.007 | -0.036 | -0.206 | 0.153 | -0.122 | -0.346 (active) | -0.025 | -0.089 | -0.007 | 0
NDUFAF6 (UniProt Q330K2) | -0.27 | -0.027 | -0.028 | 0.055 | -0.089 | -0.059 | -0.078 | 0.134 | -0.014 | -0.721 (active) | -0.071 | -0.112 | -0.025 | -0.101 | 0.038 | -0.04 | -0.108 | -0.146 | 0.081 | 0.084
NSMCE4A (UniProt Q9NXX6) | 0.069 | 0.053 | 0.103 | -0.02 | 0.112 | -0.251 | -0.13 | 0.057 | -0.33 | -0.009 | 0.109 | 0.015 | -0.003 | 0.05 | -0.112 | -0.086 | 0 | -0.114 | -0.064 | -0.002
NCOR1 (UniProt O75376) | -0.034 | -0.021 | 0.142 | 0.07 | -0.066 | 0.046 | 0.048 | 0.044 | 0.033 | -0.045 | 0.074 | -0.094 | -0.179 | -0.009 | -0.041 | -0.113 | 0.012 | -0.02 | 0 | 0.007
MRPS25 (UniProt P82663) | 0.031 | -0.057 | 0.145 | -0.126 | -0.091 | -0.295 | -0.056 | -0.042 | 0.074 | 0.036 | -0.097 | -0.059 | -0.039 | 0.084 | -0.021 | -0.072 | 0.129 | 0.233 | -0.016 | -0.017
MRPL46 (UniProt Q9H2W6) | 0.209 | 0.302 | 0.034 | 0.015 | 0.075 | -0.04 | 0.014 | -0.017 | 0.061 | 0.12 | -0.071 | -0.073 | 0.016 | 0.037 | 0.29 (active) | 0.043 | 0.058 | 0.115 | 0.045 | -0.026
PAK1 isoform 2 (UniProt Q13153) | 0.032 | -0.022 | -0.024 | 0.046 | 0.043 | -0.122 | 0.064 | 0.016 | -0.062 | -0.031 | 0.074 | -0.015 | -0.026 | -0.098 | 0.009 | 0.039 | -0.082 | -0.009 | 0.033 | 0.048
NUDT21 (UniProt O43809) | 0.036 | 0.074 | -0.033 | -0.107 | -0.02 | 0.038 | -0.041 | -0.028 | -0.013 | 0.064 | 0.028 | 0.024 | -0.017 | 0.01 | -0.166 | 0.045 | 0.004 | -0.025 | -0.015 | -0.034
MSH2 (UniProt P43246) | -0.103 | -0.173 | 0.039 | 0.066 | -0.034 | 0.036 | 0.059 | 0.046 | -0.019 | -0.067 | -0.006 | -0.072 | -0.111 | 0.041 | 0.065 | -0.153 | -0.06 | 0.031 | 0.062 | -0.037
NUP160 (UniProt Q12769) | -0.109 | -0.62 (active) | 0.005 | -0.049 | -0.01 | 0.04 | 0.007 | 0.03 | -0.033 | 0.014 | 0.155 | -0.141 | -0.078 | 0 | 0.004 | -0.11 | 0.019 | -0.018 | 0.038 | 0.003
NNT (UniProt Q13423) | 0 | 0.013 | 0.036 | 0.023 | -0.018 | -0.073 | 0.015 | 0.042 | -0.097 | -0.008 | 0.005 | 0 | -0.024 | -0.01 | 0.017 | -0.009 | -0.053 | -0.036 | -0.001 | -0.014

Source: the supplement of paper PMC10849652
